{
  "source": "PubChem BioAssay AID743395",
  "about": "(Broad Institute, 2014)",
  "note": "Screen size: about 1,200 compounds; about 480 (40%) were called active. So high a share suggests a set chosen from earlier hits. Only a sample is shown. Potency and affinity values are given separately. A number with no mark means an inactive call. No rule for the calls is given here.",
  "data": [
    {"experiment": "viability loss in human hepatoma cells – cell-based, CellTiter-Glo luminescence, cherry-pick, set 2, cytotoxicity control, dose response (AID 743395);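 also: 0% = neutral control wells and -100% = positive control wells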", "settings": "HepG2 viability, CellTiter-Glo ATP luminescence, 72 h; series mostly up to 26 µM; activity change, negative = cytotoxicity: at the top concentration", "values": [
      {"smiles": "O=S(=O)(Cc1ccccc1)N1CCCCN2[C@H](C1)[C@@H](c1ccc(C#Cc3ccccc3)cc1)[C@@H]2CO", "activity change, negative = cytotoxicity": "-21.4%"},
      {"smiles": "COc1ccc(C#Cc2ccc([C@H]3[C@H]4CN(C(=O)c5ccncc5)CCCCN4[C@H]3CO)cc2)cc1", "activity change, negative = cytotoxicity": "-22.7%"},
      {"smiles": "OC[C@H]1[C@H](c2ccc(C#CC3(O)CCCC3)cc2)[C@H]2CN(Cc3ccccc3F)CCCCN21", "activity change, negative = cytotoxicity": "-17.8%"},
      {"smiles": "C[C@]12C=CC(=O)C=C1CC[C@@H]1C2[C@@H](O)C[C@@]2(C)C1CC[C@]2(O)C(=O)COC(=O)CCC(=O)O", "note": "(stereo partly specified)", "activity change, negative = cytotoxicity": "-0.286%"},
      {"smiles": "Nc1nn(-c2ccccc2)c(N)c1N=Nc1cccc(F)c1", "activity change, negative = cytotoxicity": "-13.9%"},
      {"smiles": "CCN(C(=O)COc1ccc2ccc(=O)oc2c1)C1CCCCC1", "activity change, negative = cytotoxicity": "-7.77%"},
      {"smiles": "CC(C)Nc1nc(Nc2ccc(Cl)cc2F)c2sccc2n1", "activity change, negative = cytotoxicity": "-18%"},
      {"smiles": "COc1cc(C(=O)N2CCC(C(N)=O)CC2)ccc1OCc1c(C)noc1C", "activity change, negative = cytotoxicity": "-3.78%"},
      {"smiles": "Cc1noc(C)c1COc1ccc(C(=O)N2CCN(S(=O)(=O)c3ccc(F)cc3)CC2)cc1", "activity change, negative = cytotoxicity": "-4.3%"},
      {"smiles": "CCOC(=O)c1c(NC(=O)CN2C(=O)NC3(CCC(C)CC3)C2=O)sc(C)c1CC", "note": "(stereo unspecified)", "activity change, negative = cytotoxicity": "3.65%"},
      {"smiles": "CC(Oc1ccccc1Cl)C(=O)Nc1ccc(S(=O)(=O)Nc2nccs2)cc1", "note": "(stereo unspecified)", "activity change, negative = cytotoxicity": "-13.9%"},
      {"smiles": "CCCCCCCCCC(=O)OCC(O)CO", "note": "(stereo unspecified)", "activity change, negative = cytotoxicity": "3.56%"},
      {"smiles": "O=C(CSc1nnc(Cn2c(=O)sc3ccccc32)n1-c1ccccc1)NCc1ccco1", "activity change, negative = cytotoxicity": "-0.55%"},
      {"smiles": "Cc1cccc(COc2ccccc2C(=O)NC2CCC(O)CC2)c1", "note": "(stereo unspecified)", "activity change, negative = cytotoxicity": "-4.57%"},
      {"smiles": "Cc1csc2sc(-c3ccnc(SCC(=O)NCc4ccccc4)n3)c(C)c12", "activity change, negative = cytotoxicity": "-12.3%"},
      {"smiles": "CCC(=O)N1[C@H](CN(CC)C(C)=O)[C@@H](c2ccc(-c3ccccc3)cc2)[C@@H]1CO", "activity change, negative = cytotoxicity": "1.41% [at 23.5 µM]"},
      {"smiles": "CC(C)C#Cc1ccc([C@@H]2[C@@H](CO)N3C(=O)CN(S(=O)(=O)c4ccccc4)C[C@@H]23)cc1", "activity change, negative = cytotoxicity": "-4.65%"},
      {"smiles": "CN(C[C@@H]1N[C@H](CO)[C@H]1c1ccccc1)C(=O)c1ccccn1", "activity change, negative = cytotoxicity": "1.53%"},
      {"smiles": "CNC(=O)CC1C(=O)N(c2ccc(F)cc2)C(=S)N1NC(=O)c1ccc(Cl)cc1", "note": "(stereo unspecified)", "activity change, negative = cytotoxicity": "-23.1%"},
      {"smiles": "C[C@H]1CCCCO[C@@H](CN(C)C(=O)Nc2ccc(C(F)(F)F)cc2)[C@@H](C)CN([C@@H](C)CO)C(=O)c2cc(NC(=O)Nc3ccc(F)cc3)ccc2O1", "activity change, negative = cytotoxicity": "14.7%"},
      {"smiles": "C[C@@H]1CN([C@@H](C)CO)C(=O)c2cccc(NC(=O)NC3CCCCC3)c2O[C@@H]1CN(C)Cc1ccc(Cl)c(Cl)c1", "activity change, negative = cytotoxicity": "5.25%"},
      {"smiles": "C[C@H]1CCCCO[C@H](CN(C)C(=O)Nc2ccc(C(F)(F)F)cc2)[C@@H](C)CN([C@@H](C)CO)C(=O)c2cc(NC(=O)Nc3ccc(F)cc3)ccc2O1", "activity change, negative = cytotoxicity": "-0.6%"},
      {"smiles": "C[C@H]1CCCCO[C@@H](CN(C)C(=O)C2CCCCC2)[C@@H](C)CN([C@@H](C)CO)C(=O)c2cc(NC(=O)Nc3ccc(C(F)(F)F)cc3)ccc2O1", "activity change, negative = cytotoxicity": "-1.26% [at 23.5 µM]"},
      {"smiles": "C[C@H](CO)N1C[C@H](C)[C@@H](CN(C)C(=O)Nc2ccc(C(F)(F)F)cc2)OCCCC[C@H](C)Oc2ccc(NC(=O)Nc3ccc(F)cc3)cc2C1=O", "activity change, negative = cytotoxicity": "-21%"},
      {"smiles": "C[C@H]1CCCCO[C@@H](CN(C)C(=O)Nc2ccc(C(F)(F)F)cc2)[C@@H](C)CN([C@@H](C)CO)C(=O)c2cc(NC(=O)Nc3ccc4c(c3)OCO4)ccc2O1", "activity change, negative = cytotoxicity": "-1.27%"},
      {"smiles": "C[C@H]1CN([C@@H](C)CO)S(=O)(=O)c2ccc(/C=C/c3ccccc3)cc2O[C@@H]1CN(C)C(=O)Nc1ccc(F)cc1", "activity change, negative = cytotoxicity": "-1.73%"},
      {"smiles": "Cn1cnc2nc[nH]c2c1=S", "activity change, negative = cytotoxicity": "1.09%"},
      {"smiles": "Cc1ccc(NC(=O)COc2ccc(Br)cc2CO)cc1S(=O)(=O)N1CCOCC1", "activity change, negative = cytotoxicity": "5.44%"},
      {"smiles": "CCc1nc(C)cn1S(=O)(=O)c1ccc2c(c1)OCCO2", "activity change, negative = cytotoxicity": "23%"},
      {"smiles": "COC(=O)c1[nH]c2c(c1C)C(=O)CC(c1cccc(OC)c1)C2", "note": "(stereo unspecified)", "activity change, negative = cytotoxicity": "-9.76%"},
      {"smiles": "CCCCC(=NCCc1c(C)[nH]c2ccccc12)C1=C(O)CC(c2ccccc2)CC1=O", "note": "(stereo unspecified)", "activity change, negative = cytotoxicity": "-16.5%"},
      {"smiles": "O=C(Cc1ccccn1)NCC[C@H]1CC[C@@H](NC(=O)Nc2ccc(C(F)(F)F)cc2)[C@@H](CO)O1", "activity change, negative = cytotoxicity": "8.05%"},
      {"smiles": "Cc1ccc(S(=O)(=O)N(Cc2cc3ccccc3[nH]c2=O)c2cccc(C)c2)cc1", "activity change, negative = cytotoxicity": "1.26%"},
      {"smiles": "C=CC(C)(C)c1[nH]cnc1/C=C1\\NC(=O)C(C(C)C)NC1=O", "note": "(stereo unspecified)", "activity change, negative = cytotoxicity": "-24.7%"},
      {"smiles": "O=C(Cc1ccc(Cl)cc1)OCC(=O)c1ccc[nH]1", "activity change, negative = cytotoxicity": "-6.25%"},
      {"smiles": "Cc1ccc(CN(C)CC(=O)Nc2cccc([N+](=O)[O-])c2)o1", "activity change, negative = cytotoxicity": "-15.2%"},
      {"smiles": "CCCCN(C(=O)c1cc(S(=O)(=O)N2CCCCC2)ccc1Cl)c1c(N)n(CC(C)C)c(=O)[nH]c1=O", "activity change, negative = cytotoxicity": "-14.3%"},
      {"smiles": "CN1C(=O)c2cc(NC(=O)Cc3ccccc3)ccc2OC[C@@H]2O[C@H](CC(=O)NCc3ccc(Cl)cc3)CC[C@H]21", "activity change, negative = cytotoxicity": "-16%"},
      {"smiles": "O=C(C[C@H]1CC[C@@H]2[C@H](COC[C@@H](O)CN2S(=O)(=O)c2ccccc2)O1)Nc1ccc(-c2ccccc2)cc1", "activity change, negative = cytotoxicity": "-22.6%"},
      {"smiles": "COc1ccc(NC(=O)CSc2nnc(Cc3cccs3)n2C)cc1", "activity change, negative = cytotoxicity": "-0.153%"},
      {"smiles": "CCCCn1cnc2c(c(CC#N)nn2-c2ccccc2)c1=N", "activity change, negative = cytotoxicity": "0.565%"}
    ]}
  ]
}
